Source: PubChem BioAssay (Tox21)
Several values for one entry are separate records, joined by “and”; a condition that tells them apart may be missing. Identical values can stand only once. Records with an inconclusive call do not appear. Where a call stands in place of a potency, no number is given. Activity calls are given as the source filed them. Calls follow the shape of the dose curve; as a rule, active = well fitted cell-killing curve with a large enough effect in the repeat runs; inconclusive = weak or mixed curves, or effect the other way; inactive = flat fitted curve, though single readings scatter.

Tests used:
[1] = cAMP Responsive Elements (CRE) small molecule antagonists, cell-based qHTS assay: qHTS cell viability counter screen (AID 2060913); also: nearly all actives have a fitted effect of over 40% in size
How it was run: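 CRE-bla HEK293T cells (2,000/well, 18 h) given compound plus NKH477 0.25 uM final for 3 h at 37C; viability counter-screen by CellTiter-Glo luminescence in same wells after 30 min.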

[2] = cAMP Responsive Elements (CRE) small molecule agonists, cell-based qHTS assay: qHTS cell viability counter screen (AID 2060914);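 also: viability read after 3 h of compound exposure; nearly all actives have a fitted effect of over 50% in size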
How it was run: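 HEK 293T CRE-bla; DMEM + 10% dialyzed FBS, 25 mM HEPES; 18 h pre-incubation; compound 3 h, 37 °C/5% CO2; CellTiter-Glo added after reporter read; luminescence after 30 min RT.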
Potency is read from the fitted curve at half-maximal effect.

Compound | Potency [1] | Potency [2]
CC[C@@]1(O)C(=O)OCc2c1cc1n(c2=O)Cc2cc3c(CN(C)C)c(O)ccc3nc2-1 | inactive | inactive
CCOC(=O)/C=C\C(=O)OCC | inactive | inactive
CCCCCCCCCCCCCCCC[N+](C)(C)Cc1ccccc1 | 63.1 µM (active) and 49.4 µM (active) and 33.5 µM (active) | 70.8 µM (active) and 44.1 µM (active) and 26.6 µM (active)
C=C[Si](OC(C)=O)(OC(C)=O)OC(C)=O | inactive | inactive
c1ccc(CCCc2ccncc2)cc1 | inactive | inactive
CCCCOC(=O)c1ccccc1 | inactive | inactive
CC(C)C1CCC(O)CC1 (stereo not given) | inactive | inactive
C[C@]12CCC(=O)C=C1CC[C@H]1[C@@H]3CC[C@](O)(C(=O)CO)[C@@]3(C)C[C@H](O)[C@@]12F | inactive | inactive
CC(=O)OC1CCCCC1 | inactive | inactive
CC(=O)N/N=C/c1ccc([N+](=O)[O-])o1 | inactive | inactive
CCCCCCCCOc1ccc(C(=O)c2ccccc2)c(O)c1 | inactive | inactive
O=C(O)CCS | inactive | inactive
COCC(=O)O | inactive | inactive
CCCCCCCCCCCCCBr | inactive | inactive
CSc1ccc(C=O)cc1 | inactive | inactive
COc1cc(NC(=O)CC(C)=O)c(OC)cc1Cl | inactive | inactive
Cc1ccc(C(=O)Nc2ccc(S(=O)(=O)O)c3cc(S(=O)(=O)O)cc(S(=O)(=O)O)c23)cc1NC(=O)c1cccc(NC(=O)Nc2cccc(C(=O)Nc3cc(C(=O)Nc4ccc(S(=O)(=O)O)c5cc(S(=O)(=O)O)cc(S(=O)(=O)O)c45)ccc3C)c2)c1 | inactive | inactive
CN(C)N=Nc1ccccc1 | inactive | inactive
NNCCc1ccccc1 | inactive | inactive
Nc1c(I)cc(I)c(C(=O)N(CCC(=O)O)c2ccccc2)c1I | inactive | inactive
N[C@@H](Cc1cc(I)c(Oc2ccc(O)c(I)c2)c(I)c1)C(=O)O | inactive | inactive
C[C@@H](O)C(=O)O | inactive | inactive
CCC(COC(=O)CCS)(COC(=O)CCS)COC(=O)CCS | inactive | inactive
CCCCC1CCC(O)CC1 (stereo not given) | inactive | inactive
COc1ccc(OC)c(C(O)CNC(=O)CN)c1 (stereo not given) | inactive | inactive
